This passage reports Inhibition results from ChEMBL document CHEMBL1157539, “Thousands of chemical starting points for antimalarial lead identification” (Nature, 2010).

Holding throughout (format): functional
The test system of assay [1] is Plasmodium falciparum. Nature of the assay: GSK_TCMDC: Inhibition of Plasmodium falciparum 3D7 in whole red blood cells, using parasite LDH activity as an index of growth. Test compounds present at 2uM.
Assay [2] deals with Plasmodium falciparum. Briefly: GSK_TCMDC: Inhibition of Plasmodium falciparum Dd2 in whole red blood cells, using parasite LDH activity as an index of growth. Test compounds present at 2uM.
Assay [3] relates to HepG2. Briefly: GSK_TCMDC: Percent inhibition of human HepG2 cell line. Test compounds present at 10uM.

By Inhibition is commonly meant the relative decrease from the control value, in per cent. Read a low Inhibition as little suppression. `C1=C(c2c[nH]c3ccccc23)CCN(Cc2ccccc2)C1`: the values for the Inhibition in assay [1], in assay [2] and in assay [3] were 91%, 80% and 22%, respectively.
The matching figures for `COCCNCc1cccc(-c2ccccc2CN(C(=O)Nc2ccccc2)C2CCN(Cc3ccccc3)CC2)c1.O=C(O)C(F)(F)F`: 96%, 51% and 30%.
As to `C=C[C@H]1CN2CC[C@H]1C[C@H]2[C@H](O)c1cc(-c2ccc(Cl)cc2)nc2ccc(OC)cc12.Cl`, the Inhibition in assay [1] came out at 99%; in assay [2], 98%; in assay [3] it was 38%.
On the same counts, the results for `CC(=O)Nc1ccc(CN2CCC(N(C)c3ccc(NC(=O)c4cccc(C)c4)cc3)CC2)cc1.O=C(O)C(F)(F)F` are 91%, 50% and 0%.
With `O=P(O)(O)Oc1c(Br)cc(Br)cc1-c1cc(Br)cc(Br)c1O` [BROMOFENOFOS], the Inhibition is 97% in assay [1], 0% in assay [2] and 10% in assay [3].
On the same counts, the results for `O=C(/C=C/c1ccc(Cl)c(Cl)c1)N1CCC(CN2C3CCC2CC(c2c[nH]c4ccccc24)C3)CC1` (stereo not given) are 100%, 66% and 84%.
On the same counts, the results for `COc1ccc(C[C@H]2NC[C@H](O)[C@H]2OC(C)=O)cc1` [ANISOMYCIN] are 100%, 98% and 39%.
For the compound `COC(=O)c1ccc(CC(C)NCC(O)c2cccc3ccccc23)cc1` (stereo not given), the Inhibition in assay [1] was found to be 96%; in assay [2], 82%; in assay [3] it was 3%.
The matching figures for `CN1CC=C(c2c[nH]c3ccc(Br)cc23)CC1`: 88%, 80% and 0%.
`C/C=C1/CN2CC[C@H]1C[C@H]2[C@H](O)c1ccnc2ccc(O)cc12`: the Inhibition in assay [1] stood at 99%; in assay [2], 11%; in assay [3], 0%.
